# Assay results published in PubChem BioAssay (Tox21).
# Values without a mark were called inactive. Results filed as inconclusive are left out. Entries that show only a call come without a potency. Calls of active or inactive are those of the source. The call rests on the fitted dose curve.
# Assays:
# [1] = target: Acetylcholinesterase (Homo sapiens) (UniProt P22303); experiment: Acetylcholinesterase (AChE) small molecule antagonists: enzyme-based qHTS assay (AID 1347397); details: Potency: AChE enzyme activity inhibition; outcome: AChE enzyme activity inhibition; further: nearly all actives have a fitted effect of over 55% in size; further: potency means the concentration at half of the fitted maximal effect
# Sequence of Acetylcholinesterase (Homo sapiens) (P22303 whole entry, looked up): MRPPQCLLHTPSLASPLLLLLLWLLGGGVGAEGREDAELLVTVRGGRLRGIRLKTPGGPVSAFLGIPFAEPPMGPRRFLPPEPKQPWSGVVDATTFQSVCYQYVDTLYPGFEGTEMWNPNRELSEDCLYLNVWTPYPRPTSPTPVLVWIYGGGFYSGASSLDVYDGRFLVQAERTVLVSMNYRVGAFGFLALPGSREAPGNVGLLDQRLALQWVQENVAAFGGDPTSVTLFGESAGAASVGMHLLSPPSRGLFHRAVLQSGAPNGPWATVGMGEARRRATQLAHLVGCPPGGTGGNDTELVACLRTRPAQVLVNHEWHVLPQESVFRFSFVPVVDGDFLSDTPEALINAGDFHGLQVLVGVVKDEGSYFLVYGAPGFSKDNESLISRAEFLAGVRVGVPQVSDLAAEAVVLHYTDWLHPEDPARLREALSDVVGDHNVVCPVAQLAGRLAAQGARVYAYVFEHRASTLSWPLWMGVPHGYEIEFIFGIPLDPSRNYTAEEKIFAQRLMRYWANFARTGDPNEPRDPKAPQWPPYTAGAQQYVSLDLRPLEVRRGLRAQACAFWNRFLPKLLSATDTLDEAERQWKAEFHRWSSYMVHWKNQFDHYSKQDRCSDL
# Method in brief: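 In this quantitative HTS, compounds from the Tox21 10K collection were preincubated 30 min at ambient temperature with recombinant human AChE dispensed at 50 mU/mL. Hydrolysis of acetylthiocholine was then followed for 10 min by DTNB colour development.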
# [2] = target: Acetylcholinesterase (Homo sapiens) (UniProt P22303); experiment: Acetylcholinesterase (AChE) small molecule antagonists: fluorescence cell-based qHTS assay (AID 1347398); details: Potency: AChE activity; outcome: AChE activity; further: nearly all actives have a fitted effect of over 50% in size; further: potency means the concentration at half of the fitted maximal effect
# Method in brief: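 Cells (SH-SY5Y) attached overnight, were dosed with compound or DMSO vehicle for 30 min at 37 C, and then incubated 40 min at room temperature with acetylthiocholine and Thiolite Green; green fluorescence indexed AChE activity.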
# [3] = target: Acetylcholinesterase (Homo sapiens) (UniProt P22303); experiment: Acetylcholinesterase (AChE) small molecule antagonists: enzyme-based qHTS assay with human liver microsomes (AID 1347399); details: Potency: qHTS inhibition; outcome: qHTS inhibition; further: nearly all actives have a fitted effect of over 60% in size
# Method in brief: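 Recombinant human AChE (50 mU/mL in the enzyme mix) and human liver microsomes (0.25 mg/mL final) were preincubated with compound and NADPH (0.25 mg/mL final) for 30 min at 37 C. Acetylthiocholine/DTNB was then added; thiocholine was read colorimetrically after 10 min at room temperature.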
smiles,measurement,setting,value
CCCC(=O)C(=O)O,Potency,[1],inactive
same,Potency,[2],inactive
same,Potency,[3],inactive
Cc1nc2n(c(=O)c1CCN1CCC(c3noc4cc(F)ccc34)CC1)CCC[C@H]2O,"activity change, negative = inhibition",[1],-5.56% [at 23.6 µM]
same,"activity change, negative = inhibition",[2],-17.1% [at 23.8 µM]
same,"activity change, negative = inhibition",[3],-2.77% [at 23.6 µM]
CCOC(=O)OC(=O)OCC,Potency,[1],inactive
same,Potency,[2],inactive
same,Potency,[3],inactive
CCCCCCCCCCCCCCCCCCNC(=O)OC1CCN(C(=O)OC[C@H](COC(=O)N(Cc2cccc[n+]2CC)C(=O)c2ccccc2OC)OC)CC1,Potency,[1],30.9 µM (active)
same,Potency,[2],inactive
same,Potency,[3],inactive
c1ccc(CNCc2ccccc2)cc1,Potency,[1],inactive
same,Potency,[2],inactive
same,Potency,[3],inactive
CCCCCCCC[N+](CCCCCCCC)(CCCCCCCC)CCCCCCCC,Potency,[1],39.8 µM (active)
same,Potency,[2],70.9 µM (active)
same,Potency,[3],inactive
C/C=C1\C(=O)C[C@H]2[C@@H]3CCC4=CC(=O)CC[C@]4(C)[C@H]3CC[C@]12C,Potency,[1],inactive
same,Potency,[2],inactive
same,Potency,[3],inactive
Nc1cccc(S(=O)(=O)O)c1,Potency,[1],inactive
same,Potency,[2],inactive
same,Potency,[3],inactive
Cc1ccc(OC(=O)c2ccccc2O)cc1,Potency,[1],inactive
same,Potency,[2],inactive
same,Potency,[3],inactive
CCC(CN)=C(c1ccccc1)c1ccccc1,Potency,[1],inactive
same,Potency,[2],inactive
same,Potency,[3],inactive
O=S(=O)(O)c1cc(I)c(O)c2ncccc12,Potency,[1],inactive
same,Potency,[2],inactive
same,Potency,[3],inactive
CN[C@H]1CC[C@@H](c2ccc(Cl)c(Cl)c2)c2ccc(S(N)(=O)=O)cc21,Potency,[1],inactive
same,Potency,[2],35.6 µM (active)
same,Potency,[3],inactive
CC(=O)N[C@@H](CC(C)C)C(=O)O,Potency,[1],inactive
same,Potency,[2],inactive
same,Potency,[3],inactive
CC1COc2c(N3CCN(C)CC3)c(F)cc3c(=O)c(C(=O)O)cn1c23 (stereo not given),Potency,[1],inactive
same,Potency,[2],inactive
same,Potency,[3],inactive
CC(=C(CCOC(=O)C(C)C)SSC(CCOC(=O)C(C)C)=C(C)N(C=O)Cc1cnc(C)nc1N)N(C=O)Cc1cnc(C)nc1N,Potency,[1],inactive
same,Potency,[2],inactive
same,Potency,[3],inactive
CCC(C)OC(C)CC (stereo not given),Potency,[1],inactive
same,Potency,[2],inactive
same,Potency,[3],inactive
S=C([S-])NCCNC(=S)[S-].[Mn+2],Potency,[1],inactive
same,Potency,[2],39.9 µM (active)
same,Potency,[3],inactive
O=C1c2ccccc2S(=O)(=O)N1CCCCN1CCN(c2ncccn2)CC1,Potency,[1],inactive
same,Potency,[2],inactive
same,Potency,[3],inactive
COC(=O)c1cc(Cl)ccc1[N+](=O)[O-],Potency,[1],inactive
same,Potency,[2],inactive
same,Potency,[3],inactive
CN1CCC(=C2c3ccccc3CC(=O)c3sccc32)CC1,Potency,[1],inactive
same,Potency,[2],inactive
same,Potency,[3],inactive
OCC(CO)N[C@H]1C[C@](O)(CO)[C@@H](O)[C@H](O)[C@H]1O,Potency,[1],inactive
same,Potency,[2],inactive
same,Potency,[3],inactive
N[C@@H](CSCCCO)C(=O)O,"activity change, negative = inhibition",[1],1.52% [at 23.6 µM]
same,"activity change, negative = inhibition",[2],1.96% [at 23.8 µM]
same,"activity change, negative = inhibition",[3],-0.67% [at 23.6 µM]
CCNC(=O)NCCCOc1cccc(CN2CCCCC2)c1,Potency,[1],inactive
same,Potency,[2],inactive
same,Potency,[3],inactive
Cc1cc(=O)oc2cc(O[C@@H]3SC[C@@H](O)[C@H](O)[C@H]3O)ccc12,Potency,[1],inactive
same,Potency,[2],inactive
same,Potency,[3],inactive
CCCCCCCC[P+](CCCCCCCC)(CCCCCCCC)CCCCCCCC,Potency,[1],22.3 µM (active)
same,Potency,[2],62.9 µM (active)
same,Potency,[3],inactive
NCCCCCCNCCCCCCN,Potency,[1],inactive
same,Potency,[2],39.3 µM (active)
same,Potency,[3],inactive
CC1CCC(C(C)(C)O)CC1 (stereo not given),Potency,[1],inactive
same,Potency,[2],inactive
same,Potency,[3],inactive
Cc1oncc1C(=O)Nc1ccc(C(F)(F)F)cc1,Potency,[1],inactive
same,Potency,[2],inactive
same,Potency,[3],inactive
CC(C)(C)c1ccc(OCC2CO2)cc1 (stereo not given),Potency,[1],inactive
same,Potency,[2],inactive
same,Potency,[3],inactive
NC(=O)c1ccc(N)cc1,Potency,[1],inactive
same,Potency,[2],inactive
same,Potency,[3],inactive
COc1cc(C(=O)NC2CCCNC2)cc(OC)c1OC (stereo not given),Potency,[1],inactive
same,Potency,[2],inactive
same,Potency,[3],inactive
Nc1cccnc1N,Potency,[1],inactive
same,Potency,[2],inactive
same,Potency,[3],inactive
O=C(O)c1c(O)c(-c2ccccc2)nc2ccccc12,Potency,[1],inactive
same,Potency,[2],inactive
same,Potency,[3],inactive
CCCCCCCCCCCCCCCC,Potency,[1],inactive
same,Potency,[2],inactive
same,Potency,[3],inactive
CNCc1cc(F)ccc1Oc1ccc(Cl)c(Cl)c1,Potency,[1],inactive
same,Potency,[2],inactive
same,Potency,[3],inactive
COc1cc2nc(N3CCN(C(=O)c4ccco4)CC3)nc(N)c2cc1OC,"activity change, negative = inhibition",[1],-11.6% [at 23.6 µM]
same,"activity change, negative = inhibition",[2],-22.9% [at 23.8 µM]
same,"activity change, negative = inhibition",[3],-0.588% [at 23.6 µM]
CC(=O)Oc1ccc(C(C)=O)cc1,Potency,[1],inactive
same,Potency,[2],inactive
same,Potency,[3],inactive
N=C(N)c1ccc(OCCCOc2ccc(C(=N)N)cc2)cc1,Potency,[1],inactive
same,Potency,[2],inactive
same,Potency,[3],inactive
CC(C)(O)c1ccccc1,Potency,[1],inactive
same,Potency,[2],inactive
same,Potency,[3],inactive
COC(=O)C1=C(C)NC(C)=C(C(=O)OCCN2CCN(C(c3ccccc3)c3ccccc3)CC2)C1c1cccc([N+](=O)[O-])c1 (stereo not given),Potency,[1],inactive
same,Potency,[2],inactive
same,Potency,[3],inactive
NC(N)=N/N=C/c1c(Cl)cccc1Cl,Potency,[1],inactive
same,Potency,[3],inactive
OC/C=C/CO,Potency,[1],inactive
same,Potency,[2],inactive
same,Potency,[3],inactive
O=[N+]([O-])c1cc(Cl)c(Cl)c(Cl)c1Cl,Potency,[1],inactive
same,Potency,[2],inactive
same,Potency,[3],inactive
C[n+]1ccn(Cc2ccccc2)c1,Potency,[1],inactive
same,Potency,[3],inactive
Cc1cc(-c2ccc(N=Nc3cc(S(=O)(=O)O)c4ccccc4c3N)c(C)c2)ccc1N=Nc1cc(S(=O)(=O)O)c2ccccc2c1N,Potency,[1],inactive
same,Potency,[3],inactive
[O-][n+]1cccc(/C(Cl)=N/OC[C@@H](O)CN2CCCCC2)c1,Potency,[1],inactive
same,Potency,[2],inactive
same,Potency,[3],inactive
